This is a sample that favours compounds with a hit; in the whole collection about 19% have one here.
TDP1 cell CPT: growth inhibition of DT40 Tdp1-/-;hTDP1 cells with camptothecin (screen for TDP1 inhibitors); chicken DT40 Tdp1-/-;hTDP1 cells + 20 nM CPT, ATP luminescence, 48 h; Potency, µM (titrated, usually from 46.2 µM), inactives show at the top dose activity change, negative = growth inhibition, most hits filed as inhibitors; AID 686979; hit rate 12% among 420,000; note: potency is the fitted concentration of half-maximal effect; nearly all actives have a fitted effect of over 55% in size
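Cell growth measured by CellTiter-Glo luminescence after a minimum 48 h, 37 C compound exposure with 20 nM CPT in Tdp1-knockout DT40 cells stably expressing hTDP1, seeded 400/well; qHTS titration format.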
IL1B secr inh: inhibitors of inflammasome signaling (IL-1 beta secretion) | THP-1 LPS/ATP IL-1B secretion, AlphaLISA, 16 h; stronger effect = lower value | activity change, % at 57.5 µM | hit rate 4.7% among 360,000 | AID 743279; in the data active = activity change below about -50%; inconclusive = mostly about -30% to -49%
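Secreted IL-1B measured by AlphaLISA bead assay after 16 h compound exposure of THP-1 cells; compounds (final up to 57.5 uM) added 1 h before LPS (250 ng/mL) and ATP (1.25 mM) stimulation; lower signal means less secretion.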
HT1080 IDH1KD tx: HT-1080 IDH1 knockdown cell toxicity (counter line); HT-1080 IDH1 knockdown viability, ATP luminescence, 48 h; hit rate 2% among 360,000; Potency, µM (top dose mostly 46.1 µM), inactives show at the top dose activity, negative = toxicity, hits mostly cytotoxic;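 note: potency is the fitted concentration of half-maximal effect; 0% = DMSO wells and -100% = cell-free medium wells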
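% activity derives from luminescence (CellTiter-Glo), normalised to DMSO and no-cell wells. HT-1080-IDH1KD cells, 750/well, had 48 h compound exposure at 37 °C.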
ELG1 DNA repair: blocks ELG1-dependent DNA repair in HEK293T cells | HEK293T ELG1-luciferase reporter, luminescence, 16 h; DNA damage induced by 5-fluorouridine | Potency, µM (titrated, usually from 46.1 µM), for the others: top-dose activity change, negative = inhibition, actives largely listed as inhibitors | hit rate 2.3% among 330,000; note: potency is the fitted concentration of half-maximal effect; nearly all actives have a fitted effect of over 55% in size
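Quantitative HTS, concentration-response format. 2,000 cells/well co-treated with 5-fluorouridine and compound, 16 hr in 5% CO2 at 37 °C; ONE-Glo luminescence read after 30 min.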
DT40 TDP1 no CPT: qHTS for Inhibitors of human tyrosyl-DNA phosphodiesterase 1 (TDP1): qHTS in cells in absence of CPT; AID 686978, 2013; hit rate 15% among 420,000; DT40 Tdp1-/- hTDP1 cells, no CPT, ATP luminescence, 48 h; Potency, µM (doses to about 46.2 µM), without a hit: at the top dose activity change, negative = growth inhibition, actives largely listed as inhibitors; note: potency is the fitted concentration of half-maximal effect; nearly all actives have a fitted effect of over 55% in size
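Readout: luminescence from CellTiter-Glo after 30 min in the dark at RT. Cells: DT40 Tdp1-/- with stable hTDP1, 400/well. Exposure: compounds alone, ≥48 hr, 37 °C.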
HT1080-NT tox: kills 2HG-producing HT-1080-NT fibrosarcoma cells | hit rate 1.6% among 360,000 | Potency, µM (titrated, usually from 46.1 µM), inactives show at the top dose activity, negative = less viability, actives largely listed as cytotoxic | AID 686970 | HT-1080-NT fibrosarcoma viability, CellTiter-Glo ATP luminescence, 48 h;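 note: NT is the 2HG producing partner of a matched IDH1 knockdown line; potency is the fitted concentration of half-maximal effect; 0% = DMSO-treated cells and -100% = media-only wells without cells; nearly all actives have a fitted effect of over 55% in size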
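Compounds were tested in concentration-response format on HT-1080-NT cells for 48 hours at 37 degrees C. Cell viability came from CellTiter-Glo luminescence; curves were classified by r2, response magnitude and activity.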
The depositor's hits bear a star; ? = inconclusive; nt = no result shown; ! = a repeat was not active; [ ] = another dose, or the depositor's remark. Unless noted, calls come from the whole dose curve; as a rule, active = well fitted curve in the direction sought with a large enough effect; inconclusive = small, poorly fitted or top-dose-only effect, or another doubt; inactive = no such curve, though single readings can be large; an effect the other way counts as inactive or inconclusive. Unless noted, % is set by controls: 0 for no effect and ±100 for the full control effect.

SMILES	TDP1 cell CPT	IL1B secr inh	HT1080 IDH1KD tx	ELG1 DNA repair	DT40 TDP1 no CPT	HT1080-NT tox
COc1ccc(CCN2C(=O)CC(N3CCOCC3)C2=O)cc1OC (configuration not stated)	60%	40	16%	2%	4%	14%
O=C(CN1CCN(c2ccc(O)cc2)CC1)NC(=O)NCc1ccco1	3%	37	-1%	-2%	-24%	1%
O=C(NCC(c1cccs1)S(=O)(=O)c1cccs1)c1cccc(F)c1 (configuration not stated)	16µM*	nt	nt	nt	18µM*	nt
Cc1nnc(SCC(=O)NNC(=O)c2ccc(F)cc2)n1Cc1ccccc1	-19%	-2	5%	12%	1%	-7%
Cc1cccc(C(=S)N2CCOCC2)n1	14%	-14	6%	10%	2%	9%
CN(C)c1ccc(/C=C/c2cc[n+](C)cc2)cc1	6.5µM*	0	?	?	5.2µM*	-22%
Cc1noc(C)c1-c1cncnc1N(C)Cc1ccco1	-4%	nt	nt	nt	-8%	nt
C/C(=N\N(c1ccccc1)c1ccccc1)c1ccc(O)cc1	5%	-63*	?	2%	-11%	?
CN(C)c1ccc(-c2ccnc3c2CC(C)(C(=O)Nc2ccc4c(c2)OCO4)O3)cc1 (configuration not stated)	-20%	20	0%	nt	-3%	11%
CCOC(=O)c1c(NC(=S)Nc2ccc(OC)cc2)sc2c1CCCCC2	2%	10	-1%	23%	-9%	-3%
CCCCCCCOc1ccc(OC(=O)c2ccncc2)cc1	9.2µM*	8	6%	6%	10µM*	0%
CCCCNC1C(CC)C(CCC)C(C#N)(C#N)C1(C#N)C#N (configuration not stated)	13µM*	-118*	?	?	8.2µM*	?
Cc1ccc(NCc2nnc(SCC(=O)Nc3cccc(O)c3)n2CC2CCCO2)c(C)c1 (configuration not stated)	?	-51*	-10%	-19%	?	1%
CC(=O)C1CCC2C3CCC4=CC(=O)C=CC4(C)C3CCC12C (configuration not stated)	21µM*	-8	-14%	nt	12µM*	-12%
O=C(CCOc1ccccc1)N(Cc1cccnc1)c1nc2c(Cl)cccc2s1	1.3µM*	nt	nt	nt	2.1µM*	nt
CC(=O)N1CCCc2cc(S(=O)(=O)N3CCCC(C(=O)NCc4ccc(C)cc4)C3)ccc21 (configuration not stated)	18µM*	82	-12%	-13%	23µM*	-1%
COc1cc(-c2nnc3sc(C4CCCCC4)nn23)cc(OC)c1OC	16µM*	-27	-23%	?	23µM*	-8%
Cc1ccc(N(C(=O)c2csnn2)C(C(=O)NC2CCCC2)c2cccnc2)c(C)c1 (configuration not stated)	-21%	7	2%	-1%	?	-7%
O=C(Nc1cc(-c2cccc(Cl)c2)nn1-c1ccccc1)c1ccccc1F	16µM*	nt	nt	nt	?	nt
Cc1ccc(C)c(N2CCN(S(=O)(=O)c3csc(C(N)=O)c3)CC2)c1	16µM*!	41	-20%	?	?	-2%
Cc1ccc(S(=O)(=O)N2CCC(C(N)=O)CC2)cc1[N+](=O)[O-]	10%	5	26%	-2%	1%	17%
COC(=O)c1ccccc1NC(=O)Cn1c(=O)n(-c2cccc(OC)c2)c(=O)c2c(C)c(C(=O)N(C)C)sc21	-6%	nt	nt	nt	2%	nt
Cc1ccn2c(CN(C)CCn3nc(C)cc3C)c(C(=O)N3CCCCCC3)nc2c1	-23%	1	4%	-4%	?	0%
Cn1c(N2CCN(C(=O)NCc3ccccc3)CC2)nc2ccccc21	?	-3	9%	0%	-21%	10%
COc1ccccc1CCC(=O)Nc1ccc2c(c1)c(=O)n(C)n2-c1cccs1	3.7µM*	67	?	nt	3.7µM*	?
SMILES	TDP1 cell CPT	IL1B secr inh	HT1080 IDH1KD tx	ELG1 DNA repair	DT40 TDP1 no CPT	HT1080-NT tox
O=C(NCCCN1CCN(c2ccccc2)CC1)c1ccc2nc(Cc3ccccc3)oc2c1	12µM*	nt	nt	nt	8.2µM*	nt
CC(=O)c1cccc(NC(=O)c2cccc(S(=O)(=O)N(C)C)c2)c1	-2%	-2	9%	12%	?	5%
CC(OC(=O)CNC(=O)c1sc2ccccc2c1Cl)c1ccccc1 (configuration not stated)	-17%	7	8%	15%	-6%	16%
Cc1cc(C(=O)N2CCN(C(c3ccccc3)c3ccccc3)CC2)on1	8.2µM*	-17	-6%	-7%	23µM*	-7%
Cc1cccc(NC(=O)c2ccccc2SCc2ccc(F)cc2)n1	?	16	8%	-18%	15µM*	-6%
COC(=O)C1=C(C)N(Cc2ccccc2)C(=NCc2ccco2)N[C@H]1c1cccc(F)c1	12µM*	?	2%	5%	18µM*	-1%
CCCCNC(=O)C(NC(=O)c1cccc(C(F)(F)F)c1)C(=O)c1ccccc1 (configuration not stated)	-4%	21	8%	nt	-2%	13%
CCOC(=O)c1c(NC(=O)CSc2nnc(CNc3ccc(Cl)cc3)o2)sc(C)c1C	?	-9	-25%	-25%	13µM*	-19%
CC(C)C(=O)N1CCCC1(C)C(=O)Nc1ccccc1 (configuration not stated)	8%	24	2%	nt	7%	2%
O=C(Nc1nccs1)c1ccc2c(=O)n3c(nc2c1)CCCCC3	?	0	-24%	?	16µM*	1%
COc1cccc(CNC(=O)c2c(OC)cc(=O)n3c2CCN(C(=O)c2ccccc2Cl)CC3)c1	1%	nt	nt	nt	-8%	nt
CCN(C(=O)Cn1c(=O)n(Cc2ccccc2)c(=O)c2ccccc21)c1cccc(C)c1	-11%	-24	-3%	-6%	?	-7%

High-throughput results as filed in PubChem BioAssay.
